CBX7 AlphaScr: blocks human CBX7 binding to H3K27me3 peptide. normalised signal (fraction of DMSO) (concentration not given with the values). actives 1.1% (n = 66,000). AlphaScreen His6-CBX7 / biotin-H3K27me3 peptide binding; hits give low values; in the data active = normalised signal below about 0.5
Target sequence (O95931 whole entry, looked up): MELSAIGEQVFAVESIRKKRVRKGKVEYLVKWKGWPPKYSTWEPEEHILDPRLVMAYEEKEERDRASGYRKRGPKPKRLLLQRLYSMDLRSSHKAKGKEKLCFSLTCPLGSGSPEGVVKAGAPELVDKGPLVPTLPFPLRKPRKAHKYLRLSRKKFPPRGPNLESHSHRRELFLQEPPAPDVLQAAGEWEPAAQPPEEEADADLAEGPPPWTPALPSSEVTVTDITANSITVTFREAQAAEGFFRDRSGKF
A number is an active result; . = inactive; ! = repeats disagree. Shown is part of a subset that was picked to be rich in hits.

SMILES | CBX7 AlphaScr
Cc1ccccc1-c1noc(-c2cc(-c3ccncc3)nc3ccccc23)n1 | .
CCC(=O)N1CCc2cc(S(=O)(=O)NC(CC(C)C)C(=O)Nc3cc(C)cc(C)c3)ccc21 (stereo unspecified) | .
CCc1ccc(C(=O)CC2(O)C(=O)N(Cc3ccccc3C)c3ccccc32)cc1 (stereo unspecified) | 0.45
Cc1nc2c(C(=O)NC3CC3)c[nH]n2c(=O)c1Cc1ccccc1F | .
C=CCn1c(SCC(=O)Nc2ccc(OC)cc2)nnc1-c1cccnc1 | .
CCOC(=O)c1cnc2c(OC)cccc2c1Nc1ccc(CC)cc1 | .
COc1cccc(-c2nc(-c3ccccc3)c(-c3cccs3)[nH]2)c1OC | 0.428
CCc1nnc(NC(=O)c2ccc(S(=O)(=O)N3CCCCC3CC)cc2)o1 (stereo unspecified) | .
COc1c(-c2cc(-c3ccccc3)n[nH]2)c(O)c(OC)c2occc12 | .
Cc1nc(Oc2cccc3ccccc23)c2c3c(sc2n1)CCCC3 | .
COc1cccc(-c2nc(-c3ccccc3)c(-c3cc([N+](=O)[O-])ccc3C)[nH]2)c1 | 0.47
Cc1ccc2c(c1)C(c1ccc(F)cc1)N(C(=O)Cc1ccc(F)cc1)CC(=O)N2 (stereo unspecified) | .
O=C(Nc1nnc(-c2ccc(F)cc2)o1)c1ccc(S(=O)(=O)N2CCOCC2)cc1 | 0.0037
COc1ccc(NCc2nc3ccccc3n2Cc2ccccc2F)cc1 | .
CC(C)c1ccc2oc(-c3ccc(NC(=O)c4ccc(Cl)cc4)cc3)nc2c1 | .
COc1ccccc1CNC(=O)c1nc(-c2ccc(OC)c(OC)c2)oc1C | .
c1ccc2c(-c3nc(-c4ccncc4)no3)cc(-c3ccncc3)nc2c1 | .
Cc1cccn2cc(-c3cccc(NC(=O)c4cccnc4)c3)nc12 | .
Cc1c(C)n(CC(O)CNCCO)c2ccccc12 (stereo unspecified) | .
COc1ccc(-c2nc(-c3c(F)cccc3F)no2)c(OC)c1 | .
Cc1ccc2nc(-c3ccncc3)c(Nc3ccccc3C)n2c1 | .
CCN(CC)S(=O)(=O)c1ccc2c(c1)N(CC(=O)NCc1ccc(F)cc1)C(=O)CO2 | .
COc1ccc(C(=O)Nc2nnc(-c3cccc(C)c3)o2)cc1OC | 0.0175
CCc1ccccc1NC(=O)c1cccc2c1C(=O)N(c1ccc(OC)cc1)C2 | 0.14
CCc1ccc(N2CC(c3nc4ccccc4n3CCCOc3ccccc3OC)CC2=O)cc1 (stereo unspecified) | .
SMILES | CBX7 AlphaScr
COc1ccc(NCC(O)Cn2c3ccccc3c3ccccc32)cc1 (stereo unspecified) | 0.452
O=C(CCc1ccccc1)c1ccccc1OCC(O)CN1CCCCC1 (stereo unspecified) | .
COC(=O)CNc1c(-c2c[nH]c3ccccc23)nc2ccc(Br)cn12 | .
CN(C)CCNC(=O)c1cc(-c2ccncc2)nc2ccccc12 | .
Cc1ccccc1CN1C(=O)C(O)(CC(=O)c2ccccc2)c2ccccc21 (stereo unspecified) | .
CCOc1ccc(CCNC(=O)Cn2nc(-c3ccccc3)c3ccccc3c2=O)cc1OCC | .
CCOC(CNC(=O)c1c[nH]c2ccc(S(=O)(=O)N3CCC(C)CC3)cc2c1=O)OCC | .
CCN1CCN(c2ccc(NC(=O)CCc3c(C)nc4c(c(C)nn4-c4ccccc4)c3C)cc2)CC1 | .
CCCc1cc(C(=O)Nc2ccc(OC)c(OC)c2)no1 | .
Cc1ccc2nc(-c3cccnc3)c(Nc3ccccc3)n2c1 | .
COc1cccc(-c2nc(-c3cccc(C)c3)no2)c1OC | .
CCN1CCn2c3c(c4cc(Cl)ccc42)CCCC31 (stereo unspecified) | .
Cc1ccccc1NC(=O)c1ccc(F)c(S(=O)(=O)N2CCN(c3ccccc3)CC2)c1 | .
Cc1ccc(C)c(-c2csc(Nc3ccc(C)c(Cl)c3)n2)c1 | 0.374!
Cc1ccc(C)c(NC(=O)CSc2nccn2-c2ccc(Cl)cc2)c1 | .
CCOC(=O)CNC(=O)c1cc2c(n(-c3ccccc3)c1=O)CC(C)(C)CC2=O | .
Cc1cc2ncn(C(C)c3ccccc3)c2cc1C (stereo unspecified) | .
CCC(C)NC(=O)C1CCCN(c2nc3ccc(OC)cc3s2)C1 (stereo unspecified) | .
COc1ccc(OCc2nc(C#N)c(N3CCCC3)o2)cc1 | .
O=S(=O)(c1ccccc1)c1nc(-c2ccccc2F)oc1N1CCCCC1 | 0.492
COc1ccc2nc(N3CCC(C(=O)NC(C)c4ccccc4)CC3)sc2c1 (stereo unspecified) | .
Cc1ccc(C)c(NCC(O)Cn2c(C)c(C)c3ccccc32)c1 (stereo unspecified) | .
COc1cccc(Nc2nc(-c3ccc(C)cc3)cs2)c1 | .
CCCCCn1c(C(C)NC(=O)COC)nc2ccccc21 (stereo unspecified) | .
COc1ccc(Nc2nc(-c3ccc(Cl)cc3)cs2)cc1 | .
SMILES | CBX7 AlphaScr
COc1ccc(NC(CNS(=O)(=O)c2ccccc2)c2ccccc2)cc1 (stereo unspecified) | 0.29
COc1ccc(C2=NOC(C(=O)N3CCN(C)CC3)C2)cc1 (stereo unspecified) | .
O=S(=O)(c1ccc(Cl)cc1)c1nc(-c2ccccc2F)oc1N1CCCCC1 | .
CCOC(=O)c1cnc2c(OC)cccc2c1NCc1ccccc1OC | .
Cc1cccc(NC(=O)CS(=O)(=O)c2nc(-c3ccccc3)cn2-c2ccc(Cl)cc2)c1C | .
COC(=O)c1cccc(Nc2nc(-c3ccccc3Cl)nc3ccccc23)c1 | .
CCCNC(=O)C1CC(c2cc(OC)ccc2OC)=NO1 (stereo unspecified) | .
COc1ccc(CCNC(=O)C(=O)Nc2ccc(F)cc2)cc1 | .
CCCCCCNC(=O)c1cnn2c(C)c(Cc3c(F)cccc3Cl)c(C)nc12 | .
C/C(=C/c1ccccc1)c1nc(Cc2c(F)cccc2Cl)no1 | .
Brc1ccc2nc(-c3ccccn3)c(Nc3ccc4c(c3)OCO4)n2c1 | .
COc1ccc(CNc2ccc3c(c2)ncn3C)c(OC)c1 | .
CCN(CC)S(=O)(=O)c1cccc(C(=O)Nc2nnc(Cc3cccc(C)c3)s2)c1 | .
Cc1ccc(NC(=O)CC2Nc3ccccc3N(CC(=O)Nc3c(C)cccc3C)C2=O)cc1 (stereo unspecified) | .
Cn1c(CNc2cc(Cl)ccc2Cl)nc2ccccc21 | .
Cc1ccccc1C(=O)Nc1ccc2oc(-c3cccnc3)nc2c1 | .
Cc1ccc2oc(-c3cccc(NC(=O)c4ncn[nH]4)c3)nc2c1 | 0.0761
OC(COc1ccccc1Cl)Cn1cnc2ccccc21 (stereo unspecified) | 0.25
O=C(O)c1cc(S(=O)(=O)N2CCCCC2c2cccnc2)ccc1F (stereo unspecified) | .
Cc1cc(C)c2oc(-c3cccc(NC(=O)c4cncc(Br)c4)c3)nc2c1 | .
c1cc2nncn2nc1NCCN1CCOCC1 | .
COc1cccc(-c2nc(-c3ccccc3)c(-c3cc([N+](=O)[O-])ccc3C)[nH]2)c1OC | 0.369
CC(C)c1ccc2oc(-c3ccc(NC(=O)c4ncn[nH]4)cc3)nc2c1 | 0.026
COc1ccc(-c2c(C)nn3c(NCCc4ccc(Cl)cc4)cc(C)nc23)cc1OC | .
c1ccc(COc2ccc(Oc3ncnc4sc5c(c34)CCCC5)cc2)cc1 | .

Bioassay records as filed in PubChem.
